The panel holds about 83,000 compounds, 20% with a hit somewhere; the sample as a whole holds those more often.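 Activity criterion: percent growth below 10, measured after cells in 96-well plates were exposed to a single compound concentration for 48 hours.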 Values without a mark were called inactive. Activity calls are given as the source filed them.

Holding throughout (assay): NCI-60 one-dose screen, 48 h (100 = growth as untreated, 0 = no growth, -100 = all killed)
The subject of one assay is SK-MEL-2 melanoma. The following applies: 10 µM unless noted.
Another assay has as its system EKVX NSCLC. The following applies: 10 µM unless noted.
Another assay deals with SN12C renal. The settings on record: 10 µM unless noted.
The test system of another assay is TK-10 renal. The settings on record: 10 µM unless noted.
Another assay deals with ACHN renal. The settings on record: 10 µM unless noted.
In the next assay the test system is CAKI-1 renal. The settings on record: 10 µM.
The test system of another assay is A498 renal. The settings on record: 10 µM unless noted.
For a further assay, the system named is CCRF-CEM leukemia. The following applies: 10 µM unless noted.
A further assay deals with MOLT-4 leukemia. The settings on record: 10 µM unless noted.
The test system of a further assay is SR leukemia. The following applies: 10 µM unless noted.
The next assay concerns RPMI-8226 leukemia. The settings on record: 10 µM unless noted.
A further assay concerns OVCAR-8 ovarian. The settings on record: 10 µM unless noted.
The subject of a further assay is OVCAR-5 ovarian. The following applies: 10 µM unless noted.
The test system of another assay is OVCAR-4 ovarian. The following applies: 10 µM unless noted.
The subject of another assay is OVCAR-3 ovarian. The following applies: 10 µM unless noted.
The next assay has as its system HS 578T breast. The settings on record: 10 µM unless noted.
The subject of a further assay is NCI/ADR-RES ovarian. The settings on record: 10 µM unless noted.
In the next assay the test system is SK-OV-3 ovarian. The settings on record: 10 µM unless noted.
For a further assay, the system named is UO-31 renal. The settings on record: 10 µM unless noted.
A further assay has as its system IGROV1 ovarian. The settings on record: 10 µM unless noted.

As for `CCCCN(CCCC)c1ccc(C(=N)c2ccc(N(C)C)cc2)cc1`, the growth with SK-MEL-2 melanoma is -69.6% (active); with EKVX NSCLC it was -11.9% (active); in the assay on SN12C renal, -30% (active); with TK-10 renal it was -5.56% (active); in the assay with ACHN renal, -2.72% (active); in the assay with CAKI-1 renal, -28.9% (active). Further, the growth with A498 renal was 9.81% (active); with CCRF-CEM leukemia, 1.04% (active); with MOLT-4 leukemia it was 1.79% (active); in the assay on SR leukemia, -44.4% (active); with RPMI-8226 leukemia, -43.3% (active); in the assay on OVCAR-8 ovarian, -15.4% (active). In addition, the growth in the assay on OVCAR-5 ovarian is -2.12% (active); with OVCAR-4 ovarian, 7.13% (active); in the assay on OVCAR-3 ovarian it was -74.3% (active); in the assay with HS 578T breast, -68.9% (active); in the assay with NCI/ADR-RES ovarian it was -47.4% (active).

`CC(=O)N1N=C2N(Cc3ccccc3)C(=O)c3c(sc4c3CCCC4)N2C1c1cn(-c2ccccc2)nc1-c1ccc(Cl)cc1` (configuration not stated): the growth in the assay on SK-MEL-2 melanoma is 98%; in the assay with EKVX NSCLC, 87.9%; in the assay with SN12C renal, 103%; in the assay with TK-10 renal it was 102%; in the assay on ACHN renal, 96.6%; in the assay on CAKI-1 renal, 101%. In addition, the growth with A498 renal was 103%; in the assay on CCRF-CEM leukemia, 92.4%; with MOLT-4 leukemia it was 86.3%; with RPMI-8226 leukemia, 87.9%; in the assay on OVCAR-8 ovarian, 100%; in the assay on OVCAR-5 ovarian, 101%. Further, the growth in the assay with OVCAR-4 ovarian is 115%; in the assay on SK-OV-3 ovarian, 88%; in the assay on OVCAR-3 ovarian, 101%; with HS 578T breast it was 93%.

With `COc1ccc(C(=O)NC(=O)Nc2ccc3c(c2)NC(=O)/C3=C\c2[nH]c(C)c(C(=O)O)c2C)c(F)c1`, the growth in the assay with SK-MEL-2 melanoma is 55.3%; in the assay on EKVX NSCLC, 94.4%; in the assay with SN12C renal, 57.9%; with UO-31 renal, 88.4%; with ACHN renal, 55.2%; with A498 renal it was 64.8%. Besides, the growth with CCRF-CEM leukemia is 84.3%; in the assay on MOLT-4 leukemia it was 86.2%; in the assay with SR leukemia, 58.2%; with RPMI-8226 leukemia, 6.29% (active); in the assay with OVCAR-8 ovarian it was 56.4%; with OVCAR-5 ovarian, 98.8%. Further, the growth in the assay with OVCAR-4 ovarian was 12%; in the assay on SK-OV-3 ovarian, 74.1%; with IGROV1 ovarian, 46.8%; with OVCAR-3 ovarian it was 5.25% (active); in the assay with HS 578T breast, 49.4%; with NCI/ADR-RES ovarian it was 74.1%.

On to `Nc1ncnc2c1c(-c1ccc(Oc3ccccc3)cc1)nn2C[C@@H]1SSC[C@H]1O`, for which the growth was -14.4% (active) in the assay with SK-MEL-2 melanoma; 33.2% in the assay on EKVX NSCLC; 23.3% in the assay on SN12C renal; 0.587% (active) in the assay on UO-31 renal; 11.6% with ACHN renal; -5.51% (active) with A498 renal. Also, the growth is 32.9% with CCRF-CEM leukemia; 0.449% (active) with MOLT-4 leukemia; 4.41% (active) in the assay with SR leukemia; 50.9% with RPMI-8226 leukemia; 33.3% in the assay with OVCAR-8 ovarian; 80.8% in the assay with OVCAR-5 ovarian. In addition, the growth was 50.2% in the assay with OVCAR-4 ovarian; -8.06% (active) in the assay on SK-OV-3 ovarian; -10.3% (active) in the assay with IGROV1 ovarian; 18.3% with OVCAR-3 ovarian; 16.9% in the assay on HS 578T breast; 48.3% with NCI/ADR-RES ovarian.

Take `CCCCC(=O)Nc1nc2ccc(SCCC)cc2s1`: the growth in the assay with SK-MEL-2 melanoma is 50.1%; in the assay with EKVX NSCLC, 59.7%; in the assay on SN12C renal, 50.1%; in the assay on UO-31 renal, 37.5%; in the assay on ACHN renal, 75.1%; in the assay on A498 renal, 9.34% (active). The growth with CCRF-CEM leukemia is 44%; in the assay on MOLT-4 leukemia, 29.8%; in the assay with SR leukemia, 6.63% (active); in the assay with RPMI-8226 leukemia, 15.7%; in the assay on OVCAR-8 ovarian it was 56.7%; in the assay with OVCAR-5 ovarian it was 69%. Besides, the growth in the assay with OVCAR-4 ovarian was 81.1%; in the assay on SK-OV-3 ovarian it was 66%; in the assay on IGROV1 ovarian it was 54.2%; in the assay with OVCAR-3 ovarian, 22.8%; in the assay with HS 578T breast, 48.9%; with NCI/ADR-RES ovarian, 13%.

Take `CCCC(=O)Oc1ccc(/C(=C(\C)c2ccc(Cl)cc2)c2ccc(OCCN(CC)CC)cc2)cc1`: the growth in the assay with SK-MEL-2 melanoma is -74.4% (active); in the assay with EKVX NSCLC, 12%; in the assay with SN12C renal, 35.3%; with UO-31 renal, -65% (active); in the assay with ACHN renal, -23.2% (active); with A498 renal it was 11.5%. Further, the growth in the assay with CCRF-CEM leukemia was -18.6% (active); in the assay with MOLT-4 leukemia, -13.1% (active); in the assay on SR leukemia, -36.3% (active); in the assay on RPMI-8226 leukemia, -49.5% (active); with OVCAR-8 ovarian, -48.4% (active); in the assay on OVCAR-5 ovarian, 30.4%. Also, the growth in the assay with OVCAR-4 ovarian was 3.08% (active); in the assay with SK-OV-3 ovarian, -6.52% (active); with IGROV1 ovarian, 12.5%; in the assay on OVCAR-3 ovarian, -64.6% (active); in the assay on HS 578T breast, -38.1% (active); in the assay with NCI/ADR-RES ovarian, -6.97% (active).

For `CS(=O)(=O)Nc1cccc(-c2ccc3ncnc(Nc4ccc(F)c(Cl)c4)c3c2)c1`, the growth in the assay with SK-MEL-2 melanoma was -4.95% (active); with EKVX NSCLC it was 7.22% (active); with SN12C renal, 44.2%; with UO-31 renal it was 21.1%; with ACHN renal, 22.3%; in the assay with A498 renal it was -25.7% (active). Besides, the growth was 19.1% in the assay on CCRF-CEM leukemia; 0.953% (active) in the assay on MOLT-4 leukemia; -2.28% (active) with SR leukemia; 18.4% in the assay with RPMI-8226 leukemia; 29% with OVCAR-8 ovarian; 49.1% with OVCAR-5 ovarian. Moreover, the growth was 37% in the assay with OVCAR-4 ovarian; -10.8% (active) in the assay with SK-OV-3 ovarian; -3.89% (active) in the assay with IGROV1 ovarian; 25.9% in the assay on OVCAR-3 ovarian; 11.5% in the assay with HS 578T breast; 39.2% with NCI/ADR-RES ovarian.

As to `COc1cc2ncn3c(=O)c4c5c(sc4nc3c2cc1OC)CCCCC5`, the growth with SK-MEL-2 melanoma is 113%; with EKVX NSCLC, 87.9%; in the assay on SN12C renal it was 105%; in the assay on UO-31 renal it was 92.5%; in the assay with ACHN renal, 94%; in the assay on A498 renal, 90.9%. Further, the growth with CCRF-CEM leukemia is 103%; in the assay on MOLT-4 leukemia, 106%; with SR leukemia, 97.9%; in the assay on RPMI-8226 leukemia, 103%; in the assay on OVCAR-8 ovarian, 102%; with OVCAR-5 ovarian, 98.6%. Moreover, the growth in the assay on OVCAR-4 ovarian is 101%; in the assay on SK-OV-3 ovarian, 99.6%; in the assay with IGROV1 ovarian, 79.3%; in the assay with OVCAR-3 ovarian, 98.4%; in the assay on HS 578T breast, 99.7%.

In the case of `Cc1ccc(-c2cn3cc([N+](=O)[O-])ccc3n2)cc1`, the growth in the assay on SK-MEL-2 melanoma was 71.5%; with EKVX NSCLC, 67.4%; with SN12C renal, 75.3%; with UO-31 renal, 57.2%; in the assay with ACHN renal, 73.4%; in the assay on A498 renal it was 57.6%. The growth was 52.6% in the assay with CCRF-CEM leukemia; 57.6% with MOLT-4 leukemia; 75.5% in the assay on SR leukemia; 76.7% with OVCAR-8 ovarian; 109% in the assay on OVCAR-5 ovarian; 78.1% in the assay with OVCAR-4 ovarian. In addition, the growth is 102% in the assay on SK-OV-3 ovarian; 71% in the assay on IGROV1 ovarian; 101% in the assay on OVCAR-3 ovarian; 97.1% in the assay with HS 578T breast; 83.4% in the assay on NCI/ADR-RES ovarian.
